Reference: PubChem BioAssay
Values joined by “and” are separate entries in the source; they are usually repeats but may differ in a detail not shown here. Identical values can stand only once. Active and inactive are the calls of the source.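 How the source made its calls: active means compounds killing one labelled cell type while sparing the other, by normalised counts and ratio limits, not self-fluorescent; inactive means the rest.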

Assay: EMT-state selective cytotoxicity in co-culture – imaging, PC-3E GFP, TEM4-18 mCherry, primary screen (AID 1345086);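 further: cells exposed to compound for 72 h before imaging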;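 on red/green cell ratio (normalised): normalised mesenchymal count divided by normalised epithelial count so high means epithelial killing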
Conditions: PC-3E GFP / TEM4-18 mCherry co-culture, imaging cell counts, at 1 µM; for red/green cell ratio (normalised): actives lie on both sides, counts scaled to control wells, 1 = unselective
[1] = measured here: epithelial PC-3E GFP cell survival
[2] = measured here: mesenchymal TEM4-18 mCherry cell survival

| SMILES | red/green cell ratio (normalised) | normalised cell number [1] | normalised cell number [2] |
| --- | --- | --- | --- |
| C[C@H]1C[C@H](O)[C@H]2[C@@H](C=C[C@@](C)(O)[C@]2(C)C(=O)CCO)C1 | 0.95 (inactive) | 0.32 | 0.3 |
| C=CC(C)(C)c1cccc2[nH]c3c(c12)C[C@@H]1CC[C@@]2(O)C4=CC(=O)[C@@H]5O[C@@]4(CC[C@]2(C)[C@@]31C)CC5(C)C | 1 (inactive) | 1.11 | 1.11 |
| [N-]=[N+]=NC1[C@@H](O)C2OC(c3ccccc3)OCC2O[C@@H]1Sc1ccccc1 (stereo not given in full) | 1.1 (inactive) | 0.95 | 1.04 |
| C#C[C@H](O)COc1ccc(C(=O)O)cc1 | 1.18 (inactive) | 0.57 | 0.68 |
| CC(=O)OCC1O[C@H]2OC(=O)NC2[C@@H](OC(C)=O)C1OC(C)=O (stereo not given in full) | 0.82 (inactive) | 1.33 | 1.08 |
| Cc1ccc(S[C@H]2OC3COC(c4ccccc4)OC3[C@@H]3OC(=O)N[C@H]23)cc1 (stereo not given in full) | 1.55 (inactive) | 0.36 | 0.55 |
| O=C(O)c1cn(C2CC2)c2cc(N3CCN(c4ncncn4)CC3)c(F)cc2c1=O | 1.22 (inactive) | 0.88 | 1.08 |
| O=C(O)c1ccc(-c2ccccc2)cc1 | 0.96 (inactive) | 1.01 | 0.97 |
| C[C@H](Oc1ccc(Oc2ccc3ncc(Cl)nc3c2)cc1)C(=O)O | 0.92 (inactive) | 1.29 | 1.18 |
| O=c1cc(-c2ccccc2)oc2cc(O[C@@H]3O[C@H](CO)[C@@H](O)[C@H](O)[C@H]3O)c(O)c(O)c12 | 0.89 (inactive) | 1.13 | 1 |
| COC1O[C@@H]2O[C@]3(C)CC[C@H]4[C@H](C)CC[C@@H]([C@H]1C)[C@@]24OO3 (stereo not given in full) | 0.81 (inactive) | 0.82 | 0.67 |
| CC1=C2[C@H](C=C3CCC[C@@H](C)[C@]3(C)[C@@H]2O)OC1=O | 0.84 (inactive) | 1.01 | 0.85 |
| CCC(CCC(C)[C@H]1CCC2C3CC=C4C[C@@H](O)CC[C@]4(C)C3CC[C@@]21C)C(C)C (stereo not given in full) | 1.04 (inactive) | 1.04 | 1.08 |
| Oc1ccc2c(c1)OCC1(O)Cc3cc(O)c(O)cc3C21 (stereo not given) | 1.17 (inactive) | 1.12 | 1.31 |
| COC(=O)C[C@H]1C2(C)CC34OC5(C)O[C@]6(C7/C(=C(/OC)C(C)C)C(=O)O[C@@H](c8ccoc8)[C@]7(C)C(OC(=O)C(C)C)[C@@H](OC)[C@]6(O5)C13C)[C@H](OC)[C@@]4(OC)C2OC(C)=O (stereo not given in full) | 0.95 (inactive) | 1.04 | 1 |
| C=CC(C)(C)c1cc(O)ccc1OC1OC(CO)C(O)C(O)C1O (stereo not given) | 1.01 (inactive) | 0.93 | 0.94 |
| COc1ccc2c(c1)CCC1C2CC[C@@]2(C)C1CC[C@@H]2O (stereo not given in full) | 0.78 (inactive) | 1.46 | 1.14 |
| COc1cc([C@@]2(C)[C@@H]3[C@@H](C)CCC[C@@H]3C=C[C@@H]2C)oc(=O)c1C=O | 0.92 (inactive) | 1.06 | 0.98 |
| CC(=O)OCC1O[C@H](Sc2ccc(C)cc2)[C@@H]2[C@@H](OC(=O)N2Cc2ccccc2)C1OC(C)=O (stereo not given in full) | 0.83 (inactive) | 1.3 | 1.08 |
| C#C[C@]1(O)CC[C@@H]2C3[C@H](C)CC4=C(CCC(=O)C4)[C@H]3CC[C@@]21C (stereo not given in full) | 1.13 (inactive) | 1.07 | 1.21 |

| SMILES | red/green cell ratio (normalised) | normalised cell number [1] | normalised cell number [2] |
| --- | --- | --- | --- |
| C/C=C/[C@@H]1OC2=C(C(=O)O[C@H]2C)[C@H](O)[C@H]1O | 0.96 (inactive) | 0.76 | 0.73 |
| O=c1cc(-c2ccccc2)oc2ccc(O)cc12 | 1.07 (inactive) | 0.91 | 0.97 |
| CC(C)=C1CC[C@]2(C)[C@@H](O)CC[C@H]3[C@](C)(Cc4c[nH]c5ccccc45)[C@@H](C)CC[C@]132 | 0.86 (inactive) | 1.09 | 0.94 |
| Nc1ccc2ccccc2c1S(=O)(=O)O | 0.94 (inactive) | 1.03 | 0.97 |
| COC1=CC(=O)C(C)=C(C[C@@H](C)O)C1=O | 1.12 (inactive) | 0.99 | 1.11 |
| CC1CC(=O)c2c(cc3c(-c4c(O)cc(O)c5c(O)c6c(cc45)OC(C)CC6=O)c(O)cc(O)c3c2O)O1 (stereo not given) | 0.92 (inactive) | 1.06 | 0.98 |
| O=C1CCC[C@@H](N2C(=S)OC[C@H]2c2ccccc2)C1 | 0.91 (inactive) | 1.1 | 1.01 |
| NCC1O[C@@H](OC2C(N)C[C@@H](N)C(OC3OC(CO)[C@@H](O)C(N)[C@H]3O)[C@H]2O)C(O)[C@@H](O)C1O (stereo not given in full) | 1.1 (inactive) | 1.02 | 1.13 |
| Nc1nc(Cl)nc2c1ncn2C1O[C@H](CO)[C@@H](O)[C@@H]1F (stereo not given in full) | 1.78 (inactive) | 0.22 | 0.39 |
| CC1(C)CC2C1CCC1(CBr)CCC3C(CC(=O)O)C(=O)OC32C1 (stereo not given) | 0.9 (inactive) | 1.14 | 1.02 |
| O=C(C/C=C/c1ccc(O)c(O)c1)O[C@H](Cc1ccc(O)c(O)c1)C(=O)O | 1.06 (inactive) | 1 | 1.06 |
| NC(=O)c1c(Cl)nc(Cl)c2ccccc12 | 1.12 (inactive) | 0.92 | 1.03 |
| CO[C@H]1CC(O[C@@H]2/C(C)=C/C[C@@H]3C[C@@H](C[C@]4(CC[C@H](C)[C@@H](C5CCCCC5)O4)O3)OC(=O)[C@@H]3C=C(C)/C(=N/O)C4OC/C(=C\C=C\[C@@H]2C)[C@]43O)O[C@@H](C)C1O (stereo not given in full) | 1.11 (inactive) | 1.23 | 1.36 |
| CC1(C)C[C@H]2[C@@]1(O)[C@@H](O)C[C@]1(C)[C@H](O)C=C[C@]21CO | 0.9 (inactive) | 1.19 | 1.07 |
| CC(C)[C@H]1COC(=O)N1C(=O)CC(C)N1C(=S)OC[C@H]1c1ccccc1 (stereo not given in full) | 1.05 (inactive) | 1.07 | 1.12 |
| COC(=O)c1cc(OC)cc(OC(=O)c2c(O)cc3cc(C)oc(=O)c3c2O)c1O | 0.92 (inactive) | 0.94 | 0.86 |
| CN[C@H]1[C@@H](O[C@@H]2[C@@H](O[C@@H]3[C@@H](O)[C@H](O)[C@@H](N=C(N)N)[C@H](O)[C@H]3N=C(N)N)O[C@H](C)[C@@]2(O)CO)O[C@H](CO)[C@@H](O)[C@@H]1O | 0.84 (inactive) | 1.23 | 1.03 |
| COC(=O)[C@@]12Oc3ccc(-c4ccc5c(c4O)C(O)=C4C(=O)C[C@H](C)[C@H](O)[C@]4(C(=O)OC)O5)c(O)c3C(O)=C1C(=O)C[C@H](C)[C@@H]2O | 1.15 (inactive) | 0.96 | 1.1 |
| COc1c(F)c(F)cc(C(=O)O)c1F | 1.1 (inactive) and 1.01 (inactive) | 0.89 and 0.98 | 0.98 and 0.99 |
| CN(C(=O)c1ccccc1)C1C(O[C@@H]2OC(COS(=O)(=O)O)C(NC(=O)c3ccccc3)[C@H](OS(=O)(=O)O)[C@H]2OS(=O)(=O)O)OC2C[C@@H](NC(=O)c3ccccc3)[C@@H](OC3C(NC(=O)c4ccccc4)C[C@@H](NC(=O)c4ccccc4)[C@H](OS(=O)(=O)O)[C@H]3OS(=O)(=O)O)OC2C1OS(=O)(=O)O (stereo not given in full) | 1 (inactive) | 1.06 | 1.06 |

| SMILES | red/green cell ratio (normalised) | normalised cell number [1] | normalised cell number [2] |
| --- | --- | --- | --- |
| CC(C)=CCC/C(C)=C\CC1=C(C)C(=O)c2ccccc2C1=O | 0.98 (inactive) | 1.11 | 1.09 |
| Oc1ccc2ccccc2c1Oc1ccc2ccccc2c1 | 0.92 (inactive) | 0.86 | 0.79 |
| CC1CCC2(OC1)OC1CC3C4CCC5C[C@@H](O)CCC5(C)C4=CCC3(C)C1[C@@H]2C (stereo not given in full) | 0.87 (inactive) | 1.08 | 0.94 |
| COc1cc(O)c2c(c1)[C@@H](O)[C@@]13CO[C@@H](O)[C@@]1(O3)C2=O | 1.09 (inactive) | 1.01 | 1.1 |
| C=C(C)[C@@H]1CC[C@]2(C)CC[C@]3(C)[C@@H](CCC4[C@@]5(C)CC[C@H](O)C(C)(C)C5CC[C@]43C)C12 (stereo not given in full) | 1.12 (inactive) | 0.95 | 1.07 |
| COc1c(F)c(F)cc(C(N)=O)c1F | 1.04 (inactive) | 0.96 | 0.99 |
| Cc1ccc(S(=O)(=O)O[C@@H]2CCOC2=O)cc1 | 0.71 (inactive) | 1.41 | 1.01 |
| CC(C)(O)[C@@H]1CC[C@](C)([C@H]2[C@@H](O)C[C@@]3(C)C4C[C@H](O[C@@H]5O[C@H](CO)[C@@H](O)[C@H](O)[C@H]5O)C5C(C)(C)[C@@H](O[C@@H]6OC[C@@H](O)[C@H](O)[C@H]6O)CC[C@@]56C[C@@]46CC[C@]23C)O1 (stereo not given in full) | 0.94 (inactive) | 0.98 | 0.92 |
| C[C@@H]1[C@H](O)[C@@H](C)/C=C/C=C/C=C/C=C/C=C/C=C/C=C/[C@H](OC2O[C@H](C)[C@@H](O)[C@H](N)[C@@H]2O)C[C@@H]2O[C@](O)(C[C@@H](O)C[C@@H](O)[C@H](O)CC[C@@H](O)C[C@@H](O)CC(=O)O[C@H]1C)C[C@H](O)[C@H]2C(=O)O (stereo not given in full) | 0.82 (inactive) | 1.26 | 1.03 |
| CC1(C)C2CCC1(C)C(O)C2 (stereo not given) | 1.2 (inactive) | 0.75 | 0.9 |
| CC(CC(=O)N1C(=O)OC[C@H]1c1ccccc1)N1CCSC1=S (stereo not given in full) | 0.94 (inactive) | 1.15 | 1.08 |
| CO[C@@]1(NC(=O)C2SC(=C(C(N)=O)C(=O)O)S2)C(=O)N2C(C(=O)O)=C(CSc3nnnn3C)CSC21 (stereo not given in full) | 0.96 (inactive) | 1.21 | 1.17 |
| CO[C@H]1C[C@H](O[C@H]2[C@H](C)[C@@H](O[C@@H]3O[C@H](C)C[C@H](N(C)C)[C@H]3O)[C@@H](C)C[C@]3(CO3)C(=O)[C@H](C)[C@@H](O)[C@@H](C)[C@@H](C)OC(=O)[C@@H]2C)O[C@@H](C)[C@@H]1O | 0.92 (inactive) | 1.06 | 0.97 |
| CC(C)[C@@H]1CC[C@@H](C)C[C@H]1OC(=O)c1ccccc1 | 1.07 (inactive) | 0.9 | 0.97 |
| CC(=O)OC1(C)CC[C@@]23CC1C(C)(C)[C@@H]2CC[C@H]3C (stereo not given in full) | 0.99 (inactive) | 1.16 | 1.15 |
| C[C@H]1[C@H](OC(=O)CCC(=O)O)O[C@@H]2O[C@]3(C)CC[C@H]4[C@H](C)CC[C@@H]1[C@@]24OO3 | 0.81 (inactive) | 0.68 | 0.55 |
| C/C1=C\[C@H](C)C[C@H](C)[C@@H](C)OC(=O)[C@H](Cc2ccccc2)NC(=O)[C@@H](C)C(=O)C(C)C1O (stereo not given in full) | 0.99 (inactive) | 1.08 | 1.06 |
| CC(C)(C)[Si](C)(C)OCC1O[C@H](Sc2ccccc2)[C@H]2NC(=O)O[C@H]2C1O (stereo not given in full) | 1.07 (inactive) | 0.97 | 1.05 |
| CC(=O)O[C@H]1CC[C@]2(C)C3CC[C@@]4(C)C(CC5O[C@@]6(CCC(C)CO6)[C@@H](C)C54)C3CC[C@@H]2C1 (stereo not given in full) | 1.09 (inactive) | 0.87 | 0.95 |
| C=C1C(=O)OC(C(=O)OC)C1(O)CCCCCCCCC (stereo not given) | 1.05 (inactive) | 0.99 | 1.04 |
